# ALDH1A1 block: inhibitors of human aldehyde dehydrogenase 1A1; P00352; Purified ALDH1A1, NADH fluorescence, propionaldehyde substrate; Potency, µM (series often up to 75.3 µM), for the others: top-dose activity, negative = inhibition, hits mostly inhibitors; 7.3% of 220,000 active; AID 1030; active means well fitted inhibition curve with a large enough effect, not every such curve was filed as active; inconclusive means small, poorly fitted or top-dose-only effect, or another doubt; inactive means no such curve, though single readings can be large or run the other way;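 further: plate controls were no enzyme wells and a reference inhibitor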
# Target sequence (P00352 whole entry, looked up): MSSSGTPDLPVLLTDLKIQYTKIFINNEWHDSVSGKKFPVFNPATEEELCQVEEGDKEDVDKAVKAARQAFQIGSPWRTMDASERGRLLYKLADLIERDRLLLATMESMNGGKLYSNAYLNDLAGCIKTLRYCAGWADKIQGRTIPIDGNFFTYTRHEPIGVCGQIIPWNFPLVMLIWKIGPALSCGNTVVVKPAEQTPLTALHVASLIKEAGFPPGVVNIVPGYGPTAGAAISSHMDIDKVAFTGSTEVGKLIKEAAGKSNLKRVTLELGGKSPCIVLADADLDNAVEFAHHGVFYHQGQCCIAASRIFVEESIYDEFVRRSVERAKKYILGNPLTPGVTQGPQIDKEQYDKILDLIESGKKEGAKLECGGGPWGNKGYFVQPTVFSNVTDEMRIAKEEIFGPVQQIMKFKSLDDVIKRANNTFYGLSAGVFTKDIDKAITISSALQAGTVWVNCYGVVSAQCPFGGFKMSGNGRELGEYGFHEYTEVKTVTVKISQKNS
# RORgamma inh: ROR gamma (mouse) transcription inhibition | Potency, µM (top dose mostly 53.6 µM), without a hit: at the highest dose activity change, negative = inhibition, hits mostly inhibitors | 5.4% of 310,000 active | Drosophila S2 Gal4-RORgamma UAS-luciferase reporter, 20 h; further: nearly all actives have a fitted effect of over 60% in size
#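 Using a luciferase readout, inhibitors were identified by reduced reporter activity in Drosophila cells coexpressing a copper-inducible Gal4–ROR gamma fusion and UAS-driven Photinus luciferase, incubated 20 hr after 700 uM copper sulfate.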
# Sfp inh: Sfp phosphopantetheinyl transferase inhibition; Q9F4F7; Biochemical Sfp PPTase activity, qHTS; Potency, µM, without a hit: largest response in the series, negative = inhibition, most hits filed as inhibitors; 3.5% of 310,000 active; AID 1490;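 further: the enzyme is Sfp with the accession as filed and its product quenches rhodamine fluorescence; 0% = enzyme reaction without inhibitor and -100% = no enzyme wells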
#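 Sfp 15 nM + cpd, 15 min RT; start w/ rhodamine-CoA 5 uM, BHQ-2-YbbR 12.5 uM (final); 50 mM Hepes pH 7.6, 10 mM MgCl2, 0.01% NP-40, 0.01% BSA; read 525/598 nm at 0 and 30 min.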
# VP16 counter: inhibits Gal4-VP16 luciferase reporter, ROR gamma counter-screen. Drosophila S2 Gal4-VP16 UAS-luciferase, luminescence, 20 h. Potency, µM (series often up to 53.6 µM), for inactives: at the top dose activity, negative = inhibition, usual class: inhibitors. 3.5% of 310,000 active;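 further: Gal4-VP16 expression switched on by copper sulfate through the metallothionein promoter; nearly all actives have a fitted effect of over 50% in size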
# PLK1 PBD inh: blocks phosphopeptide binding to human PLK1 polo-box domain. P53350. Plk1 PBD binding of FITC phosphopeptide, fluorescence polarization. Potency, µM, without a hit: max response, negative = inhibition, most hits filed as inhibitors. 2.8% of 360,000 active. AID 720504; further: series mostly up to about 57 µM; nearly all actives have a fitted effect of over 65% in size
# The depositor's hits bear a star; ? = inconclusive; nt = no result shown; [ ] = another dose, or the depositor's remark. Rows were chosen to be rich in hits. Some 12% of all compounds tested hit in one or more screens of this group. Unless noted, the call rests on the fitted dose curve; in most records, active means well fitted curve in the direction sought with a large enough effect; inconclusive means small, poorly fitted or top-dose-only effect, or another doubt; inactive means no such curve, though single readings can be large; an effect the other way counts as inactive or inconclusive. Unless noted, on the % scale 0 is the no-effect control and ±100 the full control effect; potency means the concentration at half of the fitted maximal effect.
SMILES,ALDH1A1 block,RORgamma inh,Sfp inh,VP16 counter,PLK1 PBD inh
O=C1C(O)=C(O)C(=O)C(O)=C1O,?,-3%,28µM*,-4%,nt
Cc1cccc(NC(=O)CN2C(=O)/C(=C3\SC(=S)N(CC4CCCO4)C3=O)c3ccccc32)c1 (stereo not drawn),nt,-15%,-1%,2%,0%
CC(C)CCNC(=O)c1onc(CSc2ccccn2)c1C(=O)NCCC(C)C,nt,nt,nt,nt,27µM*
O=C1NC(=O)C2C3OC(C(Br)C3Br)C12 (stereo not drawn),nt,nt,nt,nt,-7%
CCc1nnc(NC(=O)CSc2nnc3scc(-c4ccc(C)cc4)n23)s1,nt,nt,nt,nt,-8%
O=C(COC(=O)c1c[nH]c(=O)[nH]c1=O)Nc1ccccc1F,28µM*,8%,71µM*,-5%,-16%
COc1ccc(NC(=S)N/N=C/c2cccn2Cc2ccccc2F)cc1,2%,0.28µM*,9%,1.4µM*,3%
CCOC(=O)/C(=C/c1c(C)n(C)c2ccc([N+](=O)[O-])cc12)C(C)=O,-7%,13µM*,-10%,?,-25%
CC/C=C\C[C@H](O)/C=C/C=C\C/C=C\C/C=C\CCCC(=O)O,4%,21%,19%,-12%,nt
Cn1c(Cl)cnc1C1CC(=O)c2cc(Cl)ccc2O1 (stereo not drawn),18µM*,?,?,-1%[0.365 µM],-3%
CN(C)c1ccnc(-c2ccccc2C(F)(F)F)n1,7%,-24%,-22%,-12%,nt
COc1ccc(CNc2nc(NCc3ccc(OC)cc3)n(S(C)(=O)=O)n2)cc1,?,4%,-6%,7%,-3%
COc1ccccc1CN(Cc1cc2cc3c(cc2[nH]c1=O)OCCO3)Cc1nnnn1Cc1ccco1,?,?,13µM*,6%,?
Oc1ccccc1C=NN=Cc1c(O)ccc2ccccc12,nt,nt,nt,nt,-1%
CC1=C(C(=O)OCC(C)C)C(c2ccc(Br)s2)NC(=O)N1 (stereo not drawn),-5%,14%,10%,7%,0%
C/C(=N\NC(=O)c1ccn(C)n1)c1ccco1,nt,-25%,20%,-6%,-9%
CN(C)c1ccc(C(=O)OCC(=O)NC2CCCCCC2)cc1,6%,40%,-18%,3%,-10%
CCN(CC)Cc1c(C(=O)N2CCc3ccccc3C2)nc2ccc(Cl)cn12,13µM*,-14%,-9%,-22%,-5%
COc1cccc(/C=N/n2c(C)nc3ccccc3c2=O)c1O,-7%,3.2µM*,8%,16µM*,5%
Cc1ccc(-n2cnc3c(=O)[nH]cnc32)cc1[N+](=O)[O-],nt,nt,nt,nt,-2%
Cc1cc(C)c2nc(NCCCNC(=S)NCCCN(C)C)c(C#N)cc2c1,?,?,-17%,-4%[10 µM],-10%
O=C(CN1C(=O)c2ccccc2S1(=O)=O)Nc1ccc(S(=O)(=O)N2CCCC2)cc1,2%,17%,4%,-2%,-1%
Cc1cn(CC2COC(C)(C)O2)c(=O)[nH]c1=O (stereo not drawn),17%,15%,23%,-13%,6µM*
Cc1nnc(NC(=O)c2ccc(S(=O)(=O)N3CCCCC3C)cc2)o1 (stereo not drawn),nt,1.1µM*,-24%,1.1µM*,-11%
Nc1nc(NCCc2ccc(O)cc2)nc2nc(-c3ccco3)nn12,-6%,15%,?,-2%,nt
SMILES,ALDH1A1 block,RORgamma inh,Sfp inh,VP16 counter,PLK1 PBD inh
O=c1c(-c2ccc(Cl)cc2)nc2cnc(N3CCOCC3)nc2n1-c1ccccc1,?,10%,11%,-6%,nt
CCOc1cc(C(=O)Nc2ccc3c4c(cccc24)C(=O)N3CC)cc(OCC)c1OCC,?,-25%,-1%,22%,-3%
CCOC(=O)c1ccc(N/C=C2/CCCC(C)C2=O)cc1 (stereo not drawn),?,0%,2%,-12%,-5%
COc1cccc(NC(=O)c2cccc(Cl)c2)c1,nt,nt,nt,nt,6%
CCc1ccc(C=NC23CN4CN(CN(C4)C2)C3)s1,7.9µM*,29%,18%,3%,-2%
CCOc1cc(/C=N/NC(=O)CSc2nncn2C)ccc1OCc1ccccc1,-6%,?,-14%,-10%,4%
C[C@H](CO)N1C[C@H](C)[C@@H](CN(C)Cc2cccc(F)c2)Oc2cc(-c3cccc(C#N)c3)ccc2S1(=O)=O,nt,nt,nt,nt,5%
COc1ccc(-c2csc(-c3[nH]cnc3N)n2)cc1,7.1µM*,2%,8%,-2%[10 µM],-3%
CCOc1ccc(N/C(C)=C/C(=O)c2ccc3c(c2)OCCO3)cc1,?,19%,?,0%,-2%
c1ccc2c(N3CCNCC3)nc(-c3ccc4c(c3)OCO4)nc2c1,?,11%,-12%,8%,nt
COc1ccc2nc(/N=C/c3cccc(OC)c3O)sc2c1,nt,?,-12%,-5%,?
COc1cc(Sc2ccc(C)cc2)c(OC)cc1N,3.5µM*,-13%,-23%,5%,?
CCCc1nc(N2CCOCC2)c2sc(=S)n(-c3ccccc3)c2n1,10µM*,-16%,-7%,-5%,nt
CCc1ccc(OC)c(S(=O)(=O)Nc2ccc(Cc3ccncc3)cc2)c1,nt,?,-5%,2.2µM*,6%
CC1Cc2cc(/C(O)=C3/C(=O)C(=O)N(CCCn4ccnc4)C3c3ccco3)ccc2O1 (stereo not drawn),?,8%,-2%,2%,-6%
Cc1cc(C)nc(SCC(=O)Nc2ccc(S(=O)(=O)N3CCCCC3)cc2)n1,-12%,14%,0%,-2%,-3%
COc1ccc(S(=O)(=O)N2CCCCC2c2cc(C(=O)N3CCOCC3)no2)cc1 (stereo not drawn),nt,nt,nt,nt,-4%
Cc1cccc(C)c1NC(=S)N1CCCN(Cc2ccc(F)cc2)C1,4%,14µM*,21%,23%,-5%
CCCCN(C(=O)C1CC(=O)N(c2ccc3c(c2)OCCO3)C1)c1c(N)n(CC(C)C)c(=O)[nH]c1=O (stereo not drawn),nt,nt,nt,nt,-7%

# Bioassay records (PubChem BioAssay)
